Measurements taken from the supplement of paper PMC10981050.
Values joined by “and” are separate entries in the source; they are usually repeats but may differ in a detail not shown here. Equal entries are not always repeated. Structures can show the parent of a compound that is named as a salt.

Legend:
Test in all cases: cell viability relative to vehicle control; higher = less cytotoxic
Details in all cases: 10 µM
K562 = test system: K562
Procedure, shortened: (§1)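 Each screen used CRISPR-edited mutant and wild-type clones from four leukaemia lines. Compounds were acoustically dispensed at a single 10 µM dose, and CellTiter-Glo luminescence was read after 48 h with the supernatant first removed. Viability was analysed in Genedata Screener and given as percent of the on-plate vehicle control.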

MARIMO = test system: MARIMO
Procedure, shortened: as §1

MOLM14 = test system: MOLM14
Procedure, shortened: as §1

OCI-AML2 = test system: OCI-AML2
Procedure, shortened: as §1

| SMILES | cell viability (K562; SRSF2 genotype: SRSF2 P95H/wt) | cell viability (K562; SRSF2 genotype: SRSF2 wt/wt) | cell viability (MARIMO; SRSF2 genotype: SRSF2 P95H/wt) | cell viability (MARIMO; SRSF2 genotype: SRSF2 wt/wt) | cell viability (MOLM14; SRSF2 genotype: SRSF2 P95H/wt) | cell viability (MOLM14; SRSF2 genotype: SRSF2 wt/wt) | cell viability (OCI-AML2; SRSF2 genotype: P95H/wt) | cell viability (OCI-AML2; SRSF2 genotype: wt/wt) |
| --- | --- | --- | --- | --- | --- | --- | --- | --- |
| CN1CCN(CCOc2cc(OC3CCOCC3)c3c(Nc4c(Cl)ccc5c4OCO5)ncnc3c2)CC1 [Saracatinib (AZD0530)] | 7.73% and 16.1% | 9.65% | 97.1% | 107% | 50.3% | 55.9% | 73.4% | 63.4% |
| COc1cc(C(=O)N(CCCc2ccccc2)Cc2ccc(CC(=O)O)cc2)cc(OC)c1C | 95.6% and 98% | 99.5% | 105% | 109% | 101% | 99.4% | 101% | 100% |
| CCOC(=O)n1ccn(C)c1=S [Carbimazole] | 107% and 106% | 113% | 110% | 103% | 103% | 111% | 108% | 97.4% |
| N[C@@H](CSCCB(O)O)C(=O)O [BEC Hydrochloride] | 105% and 101% | 96.8% | 99.4% | 114% | 101% | 104% | 109% | 111% |
| CCn1c(=O)c(-c2ccc(Cl)cc2Cl)cc2cnc(Nc3ccc(N4CCNCC4)c(F)c3)nc21 | 1.46% and 1.57% | 3.22% | 4.24% | 2.21% | 0.53% | 0.81% | 0.95% | 1.2% |
| COc1ccc(COc2ccc(CC#N)cc2)cc1 | 103% | 97.9% | 96.4% | 108% | 114% | 110% | 96.3% | 82.9% |
| C#C[C@]1(O)CC[C@H]2[C@@H]3CCC4=CC(=O)CC[C@@H]4[C@H]3CC[C@@]21C [Norethindrone (Norethisterone)] | 103% and 101% | 100% | 101% | 116% | 98.3% | 106% | 107% | 111% |
| COc1cc2c(cc1OC)[C@@H](Cc1ccc(O)c(Oc3cc4c(cc3OC)CCN(C)[C@@H]4Cc3ccc(O)cc3)c1)N(C)CC2 [Liensinine] | 86.6% and 83% | 78.5% | 63.3% | 74.6% | 69.1% | 83.3% | 63.2% | 59.9% |
| Cc1cc(C)c(-c2csc(NC(=O)c3ccccc3)n2)c(C)c1 | 58.4% and 51.8% | 51% | 35.1% | 31.6% | 45% | 40.5% | 39.5% | 27.5% |
| CC(C)c1cc2c(cc1S(=O)(=O)O)[C@@]1(C)CCC[C@@](C)(C(=O)O)[C@@H]1CC2 [Ecabet sodium] | 95.2% and 96.4% | 105% | 96.6% | 101% | 97% | 99.7% | 105% | 91.8% |
| CC(=O)OCC1=C(C(=O)O)N2C(=O)[C@@H](NC(=O)Cc3cccs3)[C@H]2SC1 [Cephalothin] | 94.9% and 98.7% | 96.1% | 95.8% | 100% | 94.7% | 101% | 95.1% | 104% |
| O=C(/C=C/c1ccc(CN(CCO)CCc2c[nH]c3ccccc23)cc1)NO [LAQ824 (Dacinostat)] | 1.15% and 10.3% | 2.76% | 5.99% | 11.9% | 0.84% | 0.58% | 1.63% | 2.36% |
| OC[C@H]1O[C@@H](Oc2cc(O)cc(/C=C/c3ccc(O[C@@H]4O[C@H](CO)[C@@H](O)[C@H](O)[C@H]4O)cc3O)c2)[C@H](O)[C@@H](O)[C@@H]1O [Mulberroside A] | 94.5% and 95.1% | 98.2% | 95.3% | 101% | 97.3% | 97.6% | 97.1% | 105% |
| CC(C)=CCc1cc2c(cc1O)O[C@H](c1ccc(O)cc1)CC2=O [Bavachin] | 95.2% and 87.3% | 100% | 96.5% | 99.5% | 111% | 109% | 101% | 114% |
| CCC/N=C1\S/C(=C\c2ccc(OC[C@H](O)CO)c(Cl)c2)C(=O)N1c1ccccc1C | 89.5% and 93.7% | 89.6% | 105% | 98.3% | 94.5% | 93.5% | 108% | 95.2% |
| CC(=O)[O-].[K+] [Potassium acetate] | 100% and 97.3% | 103% | 106% | 97.5% | 96.7% | 99.6% | 111% | 93.4% |
| O=C(O)/C=C/c1ccc(Cn2ccnc2)cc1 [Ozagrel] | 102% and 100% | 94.6% | 101% | 106% | 102% | 100% | 98.1% | 99.6% |
| CN1CCN(c2cccc(Nc3nc4c(-c5ccc(S(C)(=O)=O)cc5)cccn4n3)c2)CC1 | 68% and 76.9% | 70.5% | 67.1% | 67.8% | 3.24% | 3.52% | 11.9% | 22.6% |
| C[N+]12CCc3cc4c(cc3C1(O)Cc1ccc3c(c1C2)OCO3)OCO4 (stereo unspecified) [Hydroprotopine] | 94.4% and 93.5% | 89.5% | 84.6% | 91.9% | 91.2% | 98.8% | 96.3% | 99% |
| CC(c1cc2ccccc2s1)N(O)C(N)=O (stereo unspecified) [Zileuton] | 101% and 96.3% | 99.1% | 94.3% | 99.2% | 98.7% | 98.1% | 92.8% | 97.4% |
| COC1C(O)C(O)C(O)C(O)C1O (stereo unspecified) [Sequoyitol] | 102% and 107% | 110% | 110% | 99.1% | 105% | 109% | 99.7% | 106% |

| SMILES | cell viability (K562; SRSF2 genotype: SRSF2 P95H/wt) | cell viability (K562; SRSF2 genotype: SRSF2 wt/wt) | cell viability (MARIMO; SRSF2 genotype: SRSF2 P95H/wt) | cell viability (MARIMO; SRSF2 genotype: SRSF2 wt/wt) | cell viability (MOLM14; SRSF2 genotype: SRSF2 P95H/wt) | cell viability (MOLM14; SRSF2 genotype: SRSF2 wt/wt) | cell viability (OCI-AML2; SRSF2 genotype: P95H/wt) | cell viability (OCI-AML2; SRSF2 genotype: wt/wt) |
| --- | --- | --- | --- | --- | --- | --- | --- | --- |
| CC(=O)c1ccccc1O [2'-Hydroxyacetophenone] | 101% and 100% | 99.4% | 99.1% | 96.6% | 105% | 101% | 102% | 105% |
| N#Cc1ccc(COC[C@H]2O[C@@H](n3c(NCc4ccc(Cl)c(Cl)c4)nc4c(N)ncnc43)[C@H](O)[C@@H]2O)cc1 | 52% and 62.8% | 45.7% | 32.5% | 35.6% | 26% | 14.3% | 35.1% | 34.8% |
| NS(=O)(=O)c1cc2c(cc1Cl)NC(C(Cl)Cl)NS2(=O)=O (stereo unspecified) [Trichlormethiazide (Achletin)] | 102% and 101% | 102% | 108% | 99.7% | 94.7% | 106% | 112% | 110% |
| C[n+]1cc2c3c(ccc2c2ccc4cc5c(cc4c21)OCO5)OCO3 [Sanguinarine chloride] | 0.68% and 0.46% | 0.74% | 0.3% | 0.38% | 0.25% | 0.34% | 0.31% | 0.29% |
| Oc1ccc2c(c1)OCO2 [Sesamol] | 96.7% and 82% | 83.8% | 76.8% | 88.2% | 86.5% | 88% | 92% | 92.1% |
| Cc1ccc(S(=O)(=O)c2ccc([N+](=O)[O-])o2)cc1 | 0.16% and 0.25% | 0.18% | 0.21% | 0.25% | 0.19% | 0.2% | 0.21% | 0.26% |
| Cc1nc(-c2cn3c(n2)-c2ccc(-c4cnn(C(C)(C)C(N)=O)c4)cc2OCC3)n(C(C)C)n1 | 74.5% and 79.4% | 72.8% | 45.2% | 42% | 32.3% | 40.1% | 8.91% | 22.8% |
| O=C(O)c1cc(=O)cc(C(=O)O)o1 [Chelidonic acid] | 105% | 113% | 110% | 106% | 101% | 107% | 110% | 105% |
| COCCCN1CCC(NC(=O)c2cc(Cl)c(N)c3c2OCC3)CC1 [Prucalopride] | 86.4% and 82% | 81.5% | 85.9% | 91.6% | 87.3% | 88.9% | 80.5% | 88.7% |
| COc1cc2c(cc1OC)CC(=O)N(CCCN(C)C[C@H]1Cc3cc(OC)c(OC)cc31)CC2 [Ivabradine HCl (Procoralan)] | 97.8% and 97.4% | 93.7% | 97.4% | 109% | 99.6% | 106% | 95.8% | 107% |
| OC[C@H]1O[C@@H](OCCc2ccc(O)cc2)[C@H](O)[C@@H](O)[C@@H]1O [Salidroside (Rhodioloside)] | 101% and 105% | 102% | 106% | 104% | 105% | 109% | 101% | 94.6% |
| COc1ccc(CCC(=O)Nc2nc3ccc(Cl)cc3s2)cc1OC | 95.4% and 97% | 92% | 97.3% | 96.3% | 94.6% | 97.8% | 91.4% | 87.5% |
| CCCCCCCCCCCCCCCCn1cc[n+](Cc2ccccc2)c1C | 0.26% and 0.36% | 0.22% | 0.21% | 0.19% | 0.01% | 0% | 0.05% | 0.07% |
| CC1(C)O[C@@H]2C[C@H]3[C@@H]4C[C@H](F)C5=CC(=O)C=C[C@]5(C)[C@@]4(F)[C@@H](O)C[C@]3(C)[C@]2(C(=O)CO)O1 [Fluocinolone acetonide (Flucort-N)] | 95% and 96% | 92.6% | 98.3% | 104% | 95.6% | 91.6% | 100% | 109% |
| O=C(/C=C\n1cnc(-c2cc(C(F)(F)F)cc(C(F)(F)F)c2)n1)NNc1cnccn1 [Selinexor (KPT-330)] | 8.08% and 19.9% | 13.9% | 22.6% | 22.3% | 2.17% | 1.26% | 6.48% | 11.4% |
| Cc1[nH]c2ccccc2c1CCNCc1ccc(/C=C/C(=O)NO)cc1 [Panobinostat (LBH589)] | 1.37% and 8.1% | 2.36% | 3.16% | 7.58% | 0.67% | 0.53% | 1.13% | 1.48% |
| Nc1cccc2c1C(=O)N(C1CCC(=O)NC1=O)C2=O (stereo unspecified) [Pomalidomide] | 102% and 96.9% | 88% | 87.4% | 99% | 88.5% | 93.5% | 120% | 121% |
| C[C@]12CC[C@@H]3c4ccc(O)cc4CC[C@H]3[C@@H]1CC[C@@H]2OC(=O)CCC1CCCC1 [Estradiol Cypionate] | 91.5% and 90.9% | 91.3% | 86.9% | 81.6% | 75% | 84.1% | 55.4% | 53.1% |
| OCc1cc([C@@H](O)CNCCCCCCOCCOCc2c(Cl)cccc2Cl)ccc1O [Vilanterol Trifenate] | 85% and 94.3% | 87% | 79.5% | 86.2% | 72.8% | 82.9% | 73.9% | 76.3% |
| C/C=C1\[C@H]2C=C(C)C[C@]1(N)c1ccc(=O)[nH]c1C2 [(-)-Huperzine A (HupA)] | 105% and 103% | 108% | 103% | 103% | 115% | 110% | 109% | 103% |
| COc1cc(CCC(=O)CC(=O)CCc2ccc(O)c(OC)c2)ccc1O [Tetrahydrocurcumin] | 94.1% and 90.6% | 89.2% | 90.2% | 88.7% | 92.8% | 94.5% | 85.8% | 97.3% |
